Screening data as filed in PubChem BioAssay.
Sampled rows, rich in hits. Any-hit rate of the full collection: about 4%.
TRHR ag – qHTS for Small Molecule Agonists and Allosteric Enhancers of Human TRH Receptor: Primary Screen for Agonists; Thyrotropin-releasing hormone receptor (Homo sapiens), P34981; TRHR cells, calcium flux fluo-8, FDSS agonist mode; activation, % at 2 µM; 0.18% of 360,000 active; AID 493084, 2011; note: 0% is about no effect
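In this calcium-flux screen, cells bearing human TRHR are dye-loaded with fluo-8, baselined for 10 cycles, then exposed to library compounds; positive kinetic calcium responses during the agonist phase mark hits, with TRH as control.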
D1 agonist – Allosteric Agonists of the Human D1 Dopamine Receptor: qHTS; 1% of 360,000 active; activation, % at 2 µM; AID 504660, 2011; HEK293 T-REx D1 cells, calcium flux, agonist mode; note: 0% is about no effect
Target sequence (P21728 whole entry, looked up): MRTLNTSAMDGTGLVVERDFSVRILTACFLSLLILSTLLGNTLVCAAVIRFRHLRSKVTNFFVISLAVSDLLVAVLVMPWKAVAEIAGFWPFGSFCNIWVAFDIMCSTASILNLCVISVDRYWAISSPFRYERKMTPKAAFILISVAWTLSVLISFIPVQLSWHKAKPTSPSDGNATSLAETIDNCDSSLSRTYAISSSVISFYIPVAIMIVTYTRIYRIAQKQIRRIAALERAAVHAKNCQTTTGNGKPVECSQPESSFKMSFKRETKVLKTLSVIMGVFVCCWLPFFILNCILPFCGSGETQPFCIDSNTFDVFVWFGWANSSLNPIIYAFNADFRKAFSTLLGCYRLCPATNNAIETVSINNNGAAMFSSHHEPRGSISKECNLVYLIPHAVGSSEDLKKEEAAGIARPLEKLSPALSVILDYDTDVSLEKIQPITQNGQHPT
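Inducible HEK293 T-REx D1 cells, force-coupled to calcium signalling, were plated at 4000 cells/well with tetracycline and held overnight at 30 C. After no-wash calcium dye loading, compound-evoked calcium rise over 180 s flagged agonists.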
Glioma ERSR ind – qHTS for Inducers of the Endoplasmic Reticulum Stress Response (ERSR) in Human Glioma: qHTS; 0.02% of 420,000 active; U87-MG GRP78 promoter luciferase reporter, 16 h; Potency, µM, inactives show at the highest dose activation, most hits filed as activators; active = well fitted activation curve with a large enough effect; note: potency is the fitted concentration of half-maximal effect; series mostly up to about 76 µM; % of control where 0% means no effect; nearly all actives have a fitted effect of over 35% in size
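ERSR induction read as luciferase luminescence (Bright-Glo, 10 min at room temperature) in stably transfected human U87-MG glioma cells exposed to compounds for 16 h, using GRP78 as sensor.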
TRHR enhancer – qHTS for Small Molecule Agonists and Allosteric Enhancers of Human TRH Receptor: Primary Screen for Enhancers | TRHR cells, fluo-8 calcium fluorescence, EC20 TRH enhancement | enhancement, % at 2 µM | 0.66% of 360,000 active | AID 493056, 2011; in the data active = enhancement above about 30%; note: 0% is about no effect
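Enhancer read-out: after compound pinning and an initial kinetic agonist-mode read, an EC20 of TRH (10 nM final) was injected and fluo-8 calcium signal (Ex 480/Em 530) followed at 1 s/cycle for 100 cycles in TRHR-expressing cells.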
D1 antag – Antagonist of Human D 1 Dopamine Receptor: qHTS; 3.2% of 360,000 active; activity change, negative = inhibition, % at 10 µM; HEK293 TREx D1 cells, calcium flux, dopamine EC80; hits give low values; D(1A) dopamine receptor (Homo sapiens), P21728; in the data active = activity change below about -30%; note: % is set by controls: 0 for no effect and ±100 for the full control effect
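Antagonism measured as reduced calcium response to an EC80 dopamine addition following 180 s compound pre-read; cells were inducible HEK293 Trex D1 plated overnight at 30 C, read kinetically at 1 cycle/sec.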
D1 potentiator – Potentiators of Human D1 Dopamine Receptor: qHTS; potentiation, % at 10 µM; D(1A) dopamine receptor (Homo sapiens), P21728; HEK293 TREx D1 cells, calcium flux, dopamine EC20 potentiation; 0.036% of 360,000 active; AID 504651, 2011; in the data active = potentiation above about 30%; note: 0% is about no effect
* marks the source's active call; other numbers are inactive results; x = no result shown. Cut-off read from the data, not from the text of the source, unless noted: active = activation above about 30%; inactive = the rest.

SMILES | TRHR ag | D1 agonist | Glioma ERSR ind | TRHR enhancer | D1 antag | D1 potentiator
CCCN(CCC)C(=O)Cn1c(=O)n(-c2ccc(C)cc2)c(=O)c2ccc(C(=O)NCc3ccccc3Cl)cc21 | 0 | 3 | -7% | -13 | -66* | -1
Nc1ccccc1C(=O)/C=C/c1ccc2c(c1)OCO2 | -1 | 0 | -2% | 4 | -35* | -4
O=C(CSCc1c(Cl)cccc1Cl)NCc1ccco1 | 0 | 0 | 1% | -4 | -31* | -6
COC(=O)c1cccc(Nc2c3c(nc4ccccc24)CCC3)c1 | -1 | 0 | -6% | 10 | 4 | -6
COc1cc(/C=C/C(=O)CC(=O)/C=C/c2ccc(O)c(OC)c2)ccc1O | 107* | 334* | -10% | -3 | -59* | -2
Cc1ccc(NC(=O)C(NC2CCCc3ccccc32)c2ccccc2)cc1Cl (stereo not given) | 0 | 9 | -5% | 32* | -23 | 7
COc1ccccc1-c1cc(C(=O)N2CCc3ccccc3C2)c2ccccc2n1 | -1 | 4 | x | -17 | -86* | -6
COc1ccc(C(CNC(=O)c2cc(=O)[nH]c3ccccc23)N2CCCC2)cc1 (stereo not given) | 1 | 5 | -5% | -1 | -38* | -7
Cn1cc(S(=O)(=O)c2ccc(Cl)cc2)c(=O)c2cc(F)c(N3CCCCCC3)cc21 | 1 | 0 | -2% | 35* | 7 | 1
Cc1sc2nc(Cc3ccccc3)[nH]c(=O)c2c1-c1ccccc1 | 11 | 2 | -5% | 1 | -2 | 7
Cc1ccc(CC(=O)Nc2ccc(S(=O)(=O)N3CCOCC3)cc2)cc1 | 0 | 7 | -2% | -7 | 0 | -2
Cc1ccc(-c2noc(CCC(=O)NCCN3CCOCC3)n2)cc1 | -1 | 1 | -3% | 11 | 11 | -1
CS(=O)(=O)N(CCCC(=O)N1CCCCCC1)c1cccc(Cl)c1 | 0 | 7 | -4% | 5 | -38* | 0
O=C1C2CCCCN2C(=O)N1CCCCN1CCN(c2cccc(Cl)c2)CC1 (stereo not given) | 1 | 2 | -5% | 32* | -39* | -22
CCN1CCN(C(=O)CS(=O)(=O)Cc2nc(-c3ccc(C)cc3)oc2C)CC1 | 0 | 2 | 0% | -2 | -31* | -7
COC(=O)c1c(-c2ccccc2)csc1NC1=NS(=O)(=O)c2ccccc21 | 0 | 11 | 3% | 32* | -4 | 6
COc1cc(NC(=O)c2cc(-c3ccccc3)on2)cc(OC)c1OC | 0 | 2 | 1% | 5 | 3 | -1
CCOc1cc(CN2CCC(CO)(Cc3cccc(C(F)(F)F)c3)CC2)ccc1OC | 4 | 18 | -4% | 8 | 6 | -5
C=CCN1C=CC(=C/C=C(/C#N)C(=O)OCC)C=C1 | 37* | 93* | -12% | 0 | -13 | 13
CN1CCN(c2ncncc2-c2cccnc2)CC1 | x | x | -1% | x | x | x
O=C(N/N=C\c1cccc(OC(=O)c2ccco2)c1)c1ccc2c(c1)OCO2 | 6 | 1 | -7% | 33* | -5 | -2
CC1CCc2c(sc(NC(=O)CCCOc3ccccc3)c2C(N)=O)C1 (stereo not given) | -1 | 2 | -2% | 1 | -1 | 2
COc1ccc(C(=O)NCC2COc3ccccc3O2)cc1S(=O)(=O)N1CCOCC1 (stereo not given) | -1 | 0 | -4% | -3 | -34* | -4
COc1ccc(/C=C/c2ccc3ccccc3n2)cc1OC | x | x | -10% | x | x | x
COCCNC(=O)CN(Cc1ccc2c(c1)OCO2)C(=O)CCC(=O)Nc1nccs1 | 1 | 2 | -2% | 3 | -13 | -9
SMILES | TRHR ag | D1 agonist | Glioma ERSR ind | TRHR enhancer | D1 antag | D1 potentiator
O=C(c1cc(Cl)nc2ccccc12)N1CCN(S(=O)(=O)c2cccc(C(F)(F)F)c2)CC1 | 0 | -1 | 1% | -13 | -33* | -6
CCCN(CCC)C(=O)CN1C(=O)CSc2ccc(S(=O)(=O)N3CCC(C)CC3)cc21 | 4 | 3 | -2% | -5 | -91* | -5
CC1=C(C(=O)OCC(C)C)C(c2ccccc2Cl)NC(=O)N1C (stereo not given) | -1 | 5 | -2% | -1 | -5 | x
O=c1[nH][nH]c(-c2ccccc2)c1C=Nc1cccc(Cl)c1 | 0 | 0 | 3% | 2 | -34* | -10
CCCCNC(=O)CSc1nnc(-c2ccc(S(=O)(=O)N3CCCC3)cc2)n1C | 1 | -2 | -3% | -2 | -68* | -7
COc1ccc(CCNC(=O)c2cc(-c3cc(Cl)ccc3O)n[nH]2)cc1OC | 1 | 7 | -8% | -1 | -32* | -7
Cc1cc(Cl)ccc1NC(=O)Cn1nc(C)c2c(C)n(-c3ccccc3)nc2c1=O | -1 | 1 | x | 3 | -7 | -1
CCCCCCc1cc2cc(/C(N)=N/NC(=O)c3ccncc3)c(=O)oc2cc1O | 122* | 114* | -3% | 28 | x | -1
CCS(=O)(=O)c1ncc(Cl)c(C(=O)Nc2ccc(S(=O)(=O)N3CCC(C)CC3)cc2)n1 | 0 | 2 | -19% | 19 | -66* | -13
COc1ccccc1Oc1ccc(N2CC(C(=O)OCC(=O)c3ccccc3)CC2=O)cc1 (stereo not given) | 1 | 5 | -1% | 8 | -30* | -13
CN(C)S(=O)(=O)c1ccc(C(=O)OCCn2cnc3c2c(=O)n(C)c(=O)n3C)cc1 | -1 | 5 | -2% | 1 | -3 | -2
CCN(C(=O)COc1ccc(N(C)S(=O)(=O)c2ccc(NC(C)=O)cc2)cc1)C1CCCCC1 | x | x | -5% | x | x | x
CCOC(=O)CC1=C(C(=O)OCC)C(c2cccnc2)C(C#N)=C(N)O1 (stereo not given) | 0 | 1 | 0% | 33* | 9 | -6
CCc1ccc2oc(C(=O)N3CCN(c4ccccc4OC)CC3)cc(=O)c2c1 | -1 | 0 | -6% | -4 | 8 | -4
CCOC(=O)c1cc(-c2ccccc2)n(CCCC(=O)Nc2ccc(C)cc2C)c1C | 1 | 6 | -5% | 2 | -17 | -6
CCc1cccc(NC(=O)CCCSc2nc3ccccc3[nH]2)c1 | -2 | 13 | -3% | -8 | -36* | -6
CCOC(=O)CSc1nc2ccc(NC(=O)COc3ccccc3)cc2s1 | 0 | 10 | 1% | -4 | -36* | -2
O=c1[nH]c(=O)n(C2OC(CO)C(O)C2O)cc1Br (stereo not given) | 1 | 2 | -2% | 0 | -4 | -5
CCCNC(=O)Cn1c(=O)c2cccn2c2cccnc21 | 1 | 0 | -1% | -12 | 2 | -2
O=C(c1ccc2c(c1)OCO2)N1CCC(Cc2ccccc2)CC1 | -1 | 7 | -4% | 3 | -40* | -5
